Compound activity as filed in PubChem BioAssay.
Only a selection was taken, and hits are over-represented in it overall.
Glioma ERSR ind: inducers of ER stress response in human glioma cells. U87-MG GRP78 promoter luciferase reporter, 16 h. Potency, µM, hits mostly activators. 0.02% of 420,000 active. AID 602332; also: series mostly up to about 76 µM; nearly all actives have a fitted effect of over 35% in size
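Stably transfected U87-MG human glioma cells carrying a GRP78-based luminescent sensor were seeded at 1000 cells/well, pin-dosed with compounds and incubated 16 h. Luciferase reagent was then added, and end-point luminescence was read after 10 min at room temperature.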
G9a inh: inhibitors of human histone lysine methyltransferase G9a; AID 504332; G9a H3K9 monomethylation, AlphaScreen, 2 h; 8.8% of 350,000 active; Potency, µM (highest dose often 102 µM), hits mostly inhibitors; also: nearly all actives have a fitted effect of over 75% in size
Target sequence (Q96KQ7 913-1193 limits assumed): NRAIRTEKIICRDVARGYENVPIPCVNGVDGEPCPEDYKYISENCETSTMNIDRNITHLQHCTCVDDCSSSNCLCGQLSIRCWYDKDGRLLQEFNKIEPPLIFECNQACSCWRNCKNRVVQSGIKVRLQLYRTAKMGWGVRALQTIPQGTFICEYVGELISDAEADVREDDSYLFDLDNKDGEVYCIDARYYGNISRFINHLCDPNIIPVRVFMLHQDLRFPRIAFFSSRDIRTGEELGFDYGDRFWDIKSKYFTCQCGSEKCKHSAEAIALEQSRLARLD
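AlphaScreen read-out: biotin-H3K9 peptide (500 nM) methylation by 20 nM enzyme with 20 uM SAM, 2 h at room temperature after 15 min compound preincubation; anti-monomethyl H3K9 antibody plus donor/acceptor beads, 10 min dark.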
12-LOX inh: inhibitors of human 12S-lipoxygenase ALOX12 | purified 12hLO, xylenol orange hydroperoxide absorbance | Potency, µM (series often up to 108 µM), hits mostly inhibitors | 1.1% of 580,000 active
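Purified human 12hLO (150 nM final) in 25 mM Hepes, 0.01% Triton X-100, pH 7.0 was preincubated 15 min at room temperature with compound. Then 40 uM arachidonic acid was added, 30 min. Hydroperoxide was read by Fe-XO absorbance ratio 573/405 nm.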
Sfp PPTase inh: Sfp phosphopantetheinyl transferase inhibition; Potency, µM, usual class: inhibitors; Biochemical Sfp PPTase activity, qHTS; Q9F4F7; 3.5% of 310,000 active;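 also: the enzyme is Sfp with the accession as filed and its product quenches rhodamine fluorescence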
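With Hepes-Na pH 7.6 buffer containing 10 mM MgCl2, Sfp (15 nM) modified BHQ-2-YbbR (12.5 uM) using rhodamine-CoA (5 uM). Two reads 30 minutes apart at 525/598 nm yielded each well's rate.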
VDR inhibitor: blocks the human vitamin D receptor; P11473; 0.93% of 400,000 active; VDR-SRC2-3 peptide fluorescence polarization, 2 h; Potency, µM, hits mostly inhibitors
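Reagent solutions, kept cold and dark, are dispensed first; compounds are then pinned in at 23 nl, plates briefly spun, and incubated 2 h at ambient temperature. Inhibition of VDR–SRC2-3 peptide binding is read by fluorescence polarization.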
Each line names hits and unclear results; the compound was inactive in the other large screens. Calls follow the shape of the dose curve; as a rule, active = well fitted curve in the direction sought with a large enough effect; inconclusive = small, poorly fitted or top-dose-only effect, or another doubt; inactive = no such curve, though single readings can be large; an effect the other way counts as inactive or inconclusive.

C=CCn1c(SCc2n[nH]c(=S)n2-c2ccccc2)nnc1-c1ccccc1	G9a inh 11µM, 12-LOX inh inconclusive
CCOC(=O)CSc1nc(N)c(C(=O)Nc2ccc(N(C)C)cc2)s1	G9a inh 16µM
COc1ccc(-c2nc(SCC(=O)NC3CCCC3)c(-c3ccccc3)[nH]2)cc1OC	G9a inh inconclusive (no result: Sfp PPTase inh)
CCc1cccc(C)c1NS(=O)(=O)c1ccc(-c2cnc(C3CC3)o2)cc1	none (no result: Glioma ERSR ind, G9a inh, Sfp PPTase inh, VDR inhibitor)
Cc1noc(C)c1S(=O)(=O)N[C@@H]1CN(Cc2ccccc2)C[C@H]1CN(C)C	none (no result: Glioma ERSR ind, G9a inh, Sfp PPTase inh, VDR inhibitor)
O=C(CCCOc1ccc(Cl)cc1Cl)n1nnc2ccccc21	12-LOX inh inconclusive, VDR inhibitor 71µM
CCCC1=Nc2cc(C(=O)NCCc3ccc(OC)c(OC)c3)ccc2Sc2ccccc21	none (no result: Glioma ERSR ind, G9a inh, Sfp PPTase inh, VDR inhibitor)
CC(/C=C/c1ccco1)=N/NC(=O)c1ccccc1Cl	G9a inh inconclusive, Sfp PPTase inh 35µM, VDR inhibitor inconclusive
Cc1cccc(C)c1C(OCCN(C)C)C1CCCCC1 (configuration not stated)	G9a inh 10µM, 12-LOX inh inconclusive
Cc1nc(-c2ccsc2)sc1C(=O)Nc1ccc2[nH]c(=O)[nH]c2c1	none (no result: Glioma ERSR ind, G9a inh, Sfp PPTase inh, VDR inhibitor)
COC(=O)[C@@H]1Cc2ncn(Cc3ccccc3)c2CN1C(=O)C1CCCCC1	none (no result: Glioma ERSR ind, G9a inh, Sfp PPTase inh, VDR inhibitor)
CNC(=O)c1cc(=O)n(CC(=O)Nc2ccc(C(C)=O)cc2)c2ccccc12	none (no result: Glioma ERSR ind, G9a inh, Sfp PPTase inh, VDR inhibitor)
Cc1[nH]c2ccc(C(=O)N3CCN(c4ccc(F)cc4)CC3)cc2c1C	G9a inh 79µM, 12-LOX inh inconclusive
Cc1ccc(-n2nc(C)cc2NC(=O)CC#N)cc1	none
Cc1ccccc1C(=O)N1CC2(Cc3ccccc3N([S+](C)(=O)[O-])C2)C1	12-LOX inh 45µM (no result: Glioma ERSR ind, G9a inh, Sfp PPTase inh, VDR inhibitor)
O=C(Cc1cccs1)N(Cc1ccncc1)C1CC1	none (no result: Glioma ERSR ind, G9a inh, Sfp PPTase inh, VDR inhibitor)
Cc1ccc(Cl)cc1N1CCN(C(=O)c2cnn(-c3ccc(Cl)cc3)c2C2CCNCC2)CC1	G9a inh 8.9µM, 12-LOX inh inconclusive (no result: Sfp PPTase inh)
COC(=O)c1sccc1NC(=O)c1c(Cl)cccc1Cl	12-LOX inh inconclusive (no result: G9a inh)
C[n+]1ccc(/C=C/c2ccc(C=S)cc2)c2ccccc21	none (no result: G9a inh, 12-LOX inh, Sfp PPTase inh, VDR inhibitor)
COc1ccc(Cl)cc1NC(=O)CN(C)C(=O)Cc1ccsc1	G9a inh 28µM (no result: Sfp PPTase inh)
O=[N+]([O-])c1cc([N+](=O)[O-])c(Oc2c(F)cc(F)cc2F)cc1NN1CCCCC1	G9a inh 50µM
O=C(/C=C/c1ccc[nH]1)c1ccccc1	G9a inh inconclusive, 12-LOX inh inconclusive, Sfp PPTase inh 56µM, VDR inhibitor 79µM
CCN(CC)CCOC(=O)c1ccc(N/C=C(/C#N)c2nc(-c3ccc(OC)c(OC)c3)cs2)cc1	G9a inh 1.6µM, Sfp PPTase inh inconclusive
COc1cccc(/C(C#N)=C/c2c(-c3ccc(Cl)cc3)nc3c(C)cccn23)c1	G9a inh 10µM
COc1ccccc1CN1CCN(C(=O)C2CCCN(Cc3cccnc3)CCC(=O)NCC2)CC1 (configuration not stated)	none (no result: Glioma ERSR ind, G9a inh, Sfp PPTase inh, VDR inhibitor)
CC(=O)/C(=N\Nc1ccc(Cl)cc1)Sc1nnc(-c2ccccc2)n1-c1ccccc1	G9a inh 6.3µM, 12-LOX inh inconclusive
O=C(O)c1ccccc1-c1ccccc1C(=O)Nc1ccc(F)cc1	none
CCNc1nc2[nH]c(=O)c3c(c2s1)OC(N)=C(C#N)C3c1ccc(C)cc1 (configuration not stated)	G9a inh inconclusive, Sfp PPTase inh 45µM
Cc1cc(Cl)ccc1OCCCc1n[nH]c(=S)n1Cc1ccccc1	12-LOX inh 16µM (no result: Glioma ERSR ind, G9a inh, Sfp PPTase inh, VDR inhibitor)
O=S(Cc1ccc(Cl)cc1)CC(O)COc1ccc(Cl)cc1 (configuration not stated)	12-LOX inh inconclusive
CC(=O)Nc1ccc2oc(-c3cc(C)cc(C)c3)nc2c1	none (no result: Glioma ERSR ind, G9a inh, Sfp PPTase inh, VDR inhibitor)
O=c1oc2c(-c3ccc([N+](=O)[O-])cc3)cc(O)cc2s1	G9a inh 56.2µM, 12-LOX inh 39.8µM, Sfp PPTase inh 39.8µM
COc1ccc(NC2CCCN(C(=O)c3cn(C)c4ccccc34)C2)cc1 (configuration not stated)	G9a inh 18µM
O=C(O)c1cccc2cc(-c3ccccc3)oc(=O)c12	none
